About 2,000 (36%) of roughly 5,500 compounds were called active. About 18% were inconclusive and are not listed. No stated cut-off is given here; in the data, active means normalized growth mostly below about 0.91 (no sharp cut-off); inconclusive means no clear call, values can overlap the other calls; inactive means mostly above about 0.92. The list shows a part of the results.
Assay: chemical genetic growth profiling, strain panel (AID 1159580);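 further: tested at 20 µM; growth read once vehicle control cultures reached saturation at 30 °C; 1 = growth at the plate median or of vehicle wells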
Settings: S. cerevisiae deletion strains, growth OD

Measured: normalized growth

Cc1ccc(-c2nc3ccc(C)cn3c2CC(=O)N(C)C)cc1
inactive: locus YAL021C, strain ccr4, stronger effect = lower value 1.06 | locus YAL026C, strain drs2, stronger effect = lower value 1.01 | locus YAL030W, strain snc1, stronger effect = lower value 1.02 | locus YBL061C, strain skt5, stronger effect = lower value 0.998 | locus YBR009C, strain hhf1, stronger effect = lower value 1.02 | locus YBR023C, strain chs3, stronger effect = lower value 0.989 | locus YBR171W, strain sec66, stronger effect = lower value 1.04 | locus YBR231C, strain swc5, stronger effect = lower value 0.966 | locus YBR279W, strain paf1, stronger effect = lower value 0.993 | locus YCL011C, strain gbp2, stronger effect = lower value 1.01 | locus YCL016C, strain dcc1, stronger effect = lower value 0.987 | locus YCL061C, strain MRC1, stronger effect = lower value 1.02 | locus YCL069W, strain vba3, stronger effect = lower value 1.02 | locus YCR088W, strain abp1, stronger effect = lower value 1.03 | locus YDL005C, strain med2, stronger effect = lower value 1.01 | locus YDL040C, strain nat1, stronger effect = lower value 1 | locus YDR001C, strain nth1, stronger effect = lower value 1.02 | locus YDR069C, strain doa4, stronger effect = lower value 1.01 | locus YDR137W, strain rgp1, stronger effect = lower value 1.05 | locus YDR159W, strain sac3, stronger effect = lower value 0.96 | locus YDR195W, strain ref2 1 | locus YDR297W, strain sur2, stronger effect = lower value 1 | locus YDR334W, strain swr1, stronger effect = lower value 1.02 | locus YDR335W, strain msn5, stronger effect = lower value 0.991 | locus YDR392W, strain spt3, stronger effect = lower value 0.939 | locus YEL003W, strain gim4, stronger effect = lower value 1.01 | locus YEL037C, strain rad23, stronger effect = lower value 1.01 | locus YEL061C, strain CIN8 (second series), stronger effect = lower value 1.01 | locus YER015W, strain faa2, stronger effect = lower value 1.02 | locus YER016W, strain bim1, stronger effect = lower value 1.01 | locus YER111C, strain swi4, stronger effect = lower value 1.03 | locus YER155C, strain BEM2 (second series), stronger effect = lower value 0.998 | locus YFR010W, strain ubp6, stronger effect = lower value 1.02 | locus YGL167C, strain pmr1, stronger effect = lower value 0.996 | locus YGL173C, strain kem1, stronger effect = lower value 1.01 | locus YGL227W, strain vid30, stronger effect = lower value 1.01 | locus YGL240W, strain doc1, stronger effect = lower value 1.09 | locus YGL253W, strain hxk2, stronger effect = lower value 0.999 | locus YHR013C, strain ard1, stronger effect = lower value 1.06 | locus YHR027C, strain rpn1, stronger effect = lower value 0.981 | locus YHR142W, strain chs7, stronger effect = lower value 1.03 | locus YJL092W, strain hpr5, stronger effect = lower value 1.02 | locus YJL095W, strain BCK1 (second series), stronger effect = lower value 1.01 | locus YJL115W, strain asf1, stronger effect = lower value 1.02 | locus YJL129C, strain trk1, stronger effect = lower value 1 | locus YJL154C, strain vps35, stronger effect = lower value 1.02 | locus YJL164C, strain tpk1, stronger effect = lower value 1.01 | locus YJL166W, strain qcr8, stronger effect = lower value 1.03 | locus YJL187C, strain SWE1, stronger effect = lower value 1.01 | locus YKL160W, strain elf1, stronger effect = lower value 0.997 | locus YKR026C, strain gcn3, stronger effect = lower value 1.02 | locus YKR091W, strain srl3, stronger effect = lower value 1.03 | locus YLL001W, strain dnm1, stronger effect = lower value 0.988 | locus YLL026W, stronger effect = lower value 0.999 | locus YLL041C, strain sdh2, stronger effect = lower value 1.01 | locus YLR027C, strain aat2, stronger effect = lower value 1.02 | locus YLR221C, strain rsa3, stronger effect = lower value 0.974 | locus YLR258W, strain gsy2, stronger effect = lower value 1.03 | locus YLR262C, strain YPT6 (second series), stronger effect = lower value 1.01 | locus YLR320W, strain mms22, stronger effect = lower value 0.991 | locus YLR342W, strain FKS1, stronger effect = lower value 0.987 | locus YLR357W, strain rsc2, stronger effect = lower value 1.01 | locus YLR370C, strain arc18, stronger effect = lower value 0.978 | locus YLR384C, strain iki3, stronger effect = lower value 0.975 | locus YML120C, strain ndi1, stronger effect = lower value 0.984 | locus YMR058W, strain fet3, stronger effect = lower value 1.02 | locus YMR125W, strain sto1, stronger effect = lower value 1.03 | locus YMR129W, stronger effect = lower value 0.978 | locus YMR205C, strain PFK2, stronger effect = lower value 1 | locus YMR231W, strain pep5, stronger effect = lower value 1.02 | locus YNL071W, strain lat1, stronger effect = lower value 1.03 | locus YNL209W, strain ssb2, stronger effect = lower value 0.995 | locus YNL248C, strain rpa49, stronger effect = lower value 1.02 | locus YNL322C, strain KRE1 (second series), stronger effect = lower value 1.03 | locus YNR049C, strain mso1, stronger effect = lower value 0.986 | locus YOR001W, strain rrp6, stronger effect = lower value 0.951 | locus YOR070C, strain gyp1, stronger effect = lower value 0.988 | locus YOR080W, strain dia2, stronger effect = lower value 0.998 | locus YOR083W, strain WHI5, stronger effect = lower value 0.969 | locus YOR106W, strain vam3, stronger effect = lower value 1.08 | locus YOR265W, strain rbl2, stronger effect = lower value 0.969 | locus YOR270C, strain vph1, stronger effect = lower value 1.07 | locus YOR290C, strain snf2, stronger effect = lower value 1.03 | locus YPL051W, strain arl3, stronger effect = lower value 1.02 | locus YPL078C, strain atp4, stronger effect = lower value 1.03 | locus YPL106C, strain sse1, stronger effect = lower value 1.12 | locus YPL240C, strain hsp82, stronger effect = lower value 0.982
